# Where a name gives a salt, the structure may show the parent alone.
# Columns and labels:
# [1] = tested on: Staphylococcus aureus MW2 delta-mecA (mecA-); assay: normalized GFP fluorescence (growth of mecA- strain) (fraction of control range); higher = more growth of mecA- strain; conditions: compound concentration: 150 uM; cefoxitin: subinhibitory; fluorescent label: GFP
# How it was run: (§1)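 Pre-induced S. aureus MW2 cells carrying the gene (DsRed) and deletion cells lacking it (GFP) were combined 1:1 in LB containing a subinhibitory antibiotic dose set each day, then dispensed at 5 µL/well onto 150 μM compound (1.5% DMSO) in 1536-well plates as a single replicate. After 20 h at 37 °C and 90% humidity without shaking, DsRed (540/590) and GFP (485/520) were read. Each channel was scaled per plate between the medians of the single-strain controls, and plates with high untreated ratios and rows with DsRed/GFP >10 were excluded.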
# [2] = tested on: Staphylococcus aureus MW2 (mecA+); assay: normalized DsRed fluorescence (growth of mecA+ strain) (fraction of control range); higher = more growth of mecA+ strain; conditions: compound concentration: 150 uM; cefoxitin: subinhibitory; fluorescent label: DsRed
# How it was run: as §1
SMILES,normalized GFP fluorescence [1],normalized DsRed fluorescence [2]
O=C(C1CCCCC1)N1CC(=O)N2CCc3ccccc3C2C1 (configuration not stated),0.421,0.542
CC(=O)CC(c1ccccc1)c1c(O)c2ccccc2oc1=O (configuration not stated),0.718,0.285
CN1CCC[C@@H]1CCO[C@](C)(c1ccccc1)c1ccc(Cl)cc1 [Clemastine Fumarate],0.00687,0.338
CC(=O)[C@H]1CC[C@H]2[C@@H]3CCC4=CC(=O)CC[C@]4(C)[C@H]3CC[C@]12C,0.278,0.415
CO[C@H]1C[C@@H]2CC[C@@H](C)[C@@](O)(O2)C(=O)C(=O)N2CCCC[C@H]2C(=O)O[C@H]([C@H](C)C[C@@H]2CC[C@@H](OC(=O)C(C)(CO)CO)[C@H](OC)C2)CC(=O)[C@H](C)/C=C(\C)[C@@H](O)[C@@H](OC)C(=O)[C@H](C)C[C@H](C)/C=C/C=C/C=C/1C [Temsirolimus (Torisel)],-0.00155,1.96
CC(=O)Nc1c(I)c(NC(C)=O)c(I)c(C(=O)O)c1I,0.477,1.13
CN(C/C=C/c1ccccc1)Cc1cccc2ccccc12,0.0944,1.02
CC(C)(CO)[C@@H](O)C(=O)NCCCO,0.406,0.653
O=C1CC2(CCCC2)CC(=O)N1CCCCN1CCN(c2ncccn2)CC1,0.698,0.71
Nc1cc(N2CCCCC2)nc(N)[n+]1[O-],0.524,0.731
O=C1N=C(O)NC1(c1ccccc1)c1ccccc1,0.309,1.06
Cc1ccc(Nc2nccc(N(C)c3ccc4c(C)n(C)nc4c3)n2)cc1S(N)(=O)=O [Pazopanib],0.64,0.586
CCN1C(=O)NC(c2ccccc2)C1=O (configuration not stated),0.469,1.21
CC(C)(Oc1ccc(CCNC(=O)c2ccc(Cl)cc2)cc1)C(=O)O,0.407,0.804
OC[C@@H](O)[C@@H](O)[C@H](O)[C@@H](O)CO [Sorbitol (Glucitol)],0.227,1.15
CC[N+](C)(C)Cc1ccccc1Br,0.178,0.523
c1ccc2c(CC3=NCCN3)cccc2c1,0.526,0.668
COc1cc2/c(=N/c3ccc(Br)cc3F)nc[nH]c2cc1OCC1CCN(C)CC1 [Vandetanib (Zactima)],0.22,1.19

SMILES,normalized GFP fluorescence [1],normalized DsRed fluorescence [2]
CCN(CCCc1ccccc1)CCCc1ccccc1,0.1,1.17
Cc1c2oc3c(C)ccc(C(=O)N[C@@H]4C(=O)N[C@H](C(C)C)C(=O)N5CCC[C@H]5C(=O)N(C)CC(=O)N(C)[C@@H](C(C)C)C(=O)O[C@@H]4C)c3nc-2c(C(=O)N[C@@H]2C(=O)N[C@H](C(C)C)C(=O)N3CCC[C@H]3C(=O)N(C)CC(=O)N(C)[C@@H](C(C)C)C(=O)O[C@@H]2C)c(N)c1=O,-0.00268,0.0533
Cc1ccccc1C(=O)Nc1ccc(C(=O)N2CCCC(O)c3cc(Cl)ccc32)c(C)c1 (configuration not stated),0.188,0.541
CCOC(=O)C1=C[C@]2(CC)CCCN3CCc4c(n1c1ccccc41)[C@@H]32,0.593,0.554
NC(=O)Cc1cccc(C(=O)c2ccccc2)c1N [Nepafenac],0.747,0.818
CN(C)CCC(c1ccc(Br)cc1)c1ccccn1 (configuration not stated),0.11,1.02
CNC(=O)c1cc(Oc2ccc(NC(=O)Nc3ccc(Cl)c(C(F)(F)F)c3)c(F)c2)ccn1 [Regorafenib (BAY 73-4506)],0.0128,0.0729
NC(=O)c1ccccc1O,0.52,0.666
O=c1[nH]c(=O)n([C@H]2C[C@H](O)[C@@H](CO)O2)cc1I [Idoxuridin],0.512,0.959
NC(=O)OCC(COC(N)=O)c1ccccc1 [Felbamate],0.382,0.864
Cc1ccc(/C(=C\CN2CCCC2)c2ccccn2)cc1,0.244,0.576
CC(=O)NS(=O)(=O)c1ccc(N)cc1,0.792,0.694
Cc1cc(O)cc(C)c1Cl,0.0289,0.544
Cc1cc(C#N)cc(C)c1Oc1nc(Nc2ccc(C#N)cc2)nc(N)c1Br [Etravirine (TMC125)],0.423,0.589
CCN(CC)Cc1cc(Nc2ccnc3cc(Cl)ccc23)ccc1O,0.205,0.684
CCC[C@H](N[C@@H](C)C(=O)N1[C@H](C(=O)O)C[C@@H]2CCCC[C@@H]21)C(=O)OCC [Perindopril Erbumine (Aceon)],0.225,0.779
CNCC[C@H](Oc1cccc2ccccc12)c1cccs1,-0.0294,0.838
CCS(=O)(=O)N1CC(CC#N)(n2cc(-c3ncnc4[nH]ccc34)cn2)C1,0.236,1.85

# Source: the supplement of paper PMC7695840
